Laboratory results reported in the supplement of paper PMC10037445.
± gives the standard deviation of the averaged measurements. Whole data set: some 2,900 compounds, median “NF-kB SEAP reporter activity, fold change vs agonist alone” near 0.99, cut for the highest 2% near 2.6. Shown is part of a subset that was picked to be rich in the highest values.

Assays:
RAW-Dual [1] = experiment: NF-kB SEAP reporter activity, fold change vs agonist alone; cytotoxicity flag (confluency mask): not cytotoxic; higher = enhanced NF-kB activity
Method in brief: (§1)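 Reporter activity is given as fold change relative to agonist-alone wells. To measure it, 50 nL of library stock was pin-tooled onto RAW-Dual macrophages (50,000 cells/well, DMEM, 384-well plates), a PRR agonist followed 1 h later, and cells stayed at 37 °C, 5% CO2. Twenty hours on, supernatant was assayed for IRF (QuantiLuc luminescence) and NF-κB (QuantiBlue, 620 nm absorbance), and wells under 70% of agonist-control IncuCyte confluency in both mask sets were marked cytotoxic.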

RAW-Dual [2] = experiment: NF-kB SEAP reporter activity, fold change vs agonist alone; higher = enhanced NF-kB activity; conditions: cytotoxicity flag (confluency mask): not cytotoxic
Method in brief: as §1

[3] = agonist: ODN 1826 (TLR9) 0.5 ug/mL
[4] = agonist: Pam2CSK4 (TLR2/6) 0.1 ug/mL
[5] = agonist: Pam3CSK4 (TLR2/1) 0.1 ug/mL
[6] = library stock concentration (final ~1000-fold dilution): 10 mM, agonist: Imiquimod (TLR7) […]
[7] = library stock concentration (final ~1000-fold dilution): 10 mM, agonist: MPLA (TLR4) […]

## Cl.N=C(N)NC(=O)c1nc(Cl)c(N)nc1N.O.O (library stock concentration (final ~1000-fold dilution): 10 mM water)
RAW-Dual [1]; agonist: LPS (TLR4) 0.1 ug/mL
  NF-kB SEAP reporter activity: 1.07
RAW-Dual [1]; [3]
  NF-kB SEAP reporter activity: 1.09
RAW-Dual [1]; [4]
  NF-kB SEAP reporter activity: 0.993
RAW-Dual [1]; [5]
  NF-kB SEAP reporter activity: 0.984

## Cl.N=C(N)NC(=O)c1nc(Cl)c(N)nc1N.O.O
RAW-Dual [2]; library stock concentration (final ~1000-fold dilution): 10 mM water, agonist: Imiquimod (TLR7) […]
  NF-kB SEAP reporter activity: 0.827
RAW-Dual [2]; library stock concentration (final ~1000-fold dilution): 10 mM water, agonist: MPLA (TLR4) […]
  NF-kB SEAP reporter activity: 1.01

## Cn1nc(C(C)(C)C)cc1C(=O)NC(Cc1cccc(Cl)c1)C(=O)NCC#N (stereo not drawn) (library stock concentration (final ~1000-fold dilution): 10 mM)
RAW-Dual [1]; agonist: LPS (TLR4) 0.1 ug/mL
  NF-kB SEAP reporter activity: 1.13
RAW-Dual [1]; [3]
  NF-kB SEAP reporter activity: 1.14
RAW-Dual [1]; [4]
  NF-kB SEAP reporter activity: 0.947
RAW-Dual [1]; [5]
  NF-kB SEAP reporter activity: 0.992

## CC(C)(C)c1cc(C(=O)/C(C#N)=N/Nc2cccc(Cl)c2)no1 (library stock concentration (final ~1000-fold dilution): 10 mM)
RAW-Dual [1]; agonist: LPS (TLR4) 0.1 ug/mL
  NF-kB SEAP reporter activity: 4.18
RAW-Dual [1]; [3]
  NF-kB SEAP reporter activity: 1.16
RAW-Dual [1]; [4]
  NF-kB SEAP reporter activity: 0.423
RAW-Dual [1]; [5]
  NF-kB SEAP reporter activity: 0.673

## CC(C)(C)c1cc(C(=O)/C(C#N)=N/Nc2cccc(Cl)c2)no1
RAW-Dual [2]; [6]
  NF-kB SEAP reporter activity: 1.11
RAW-Dual [2]; [7]
  NF-kB SEAP reporter activity: 1.91

## Cn1nc(C(C)(C)C)cc1C(=O)NC(Cc1cccc(Cl)c1)C(=O)NCC#N (stereo not drawn)
RAW-Dual [2]; [6]
  NF-kB SEAP reporter activity: 0.765
RAW-Dual [2]; [7]
  NF-kB SEAP reporter activity: 1.05

## C=C1CCC2C(C)(CO)C(O)CCC2(C)C1C/C=C1/C(=O)OCC1O (stereo not drawn)
RAW-Dual [2]; [6]
  NF-kB SEAP reporter activity: 0.933 ± 0.078
RAW-Dual [2]; [7]
  NF-kB SEAP reporter activity: 0.792 ± 0.1

## C=C1CCC2C(C)(CO)C(O)CCC2(C)C1C/C=C1/C(=O)OCC1O (stereo not drawn) (library stock concentration (final ~1000-fold dilution): 10 mM)
RAW-Dual [1]; agonist: LPS (TLR4) 0.1 ug/mL
  NF-kB SEAP reporter activity: 0.565 ± 0.2
RAW-Dual [1]; [3]
  NF-kB SEAP reporter activity: 0.418 ± 0.039
RAW-Dual [1]; [4]
  NF-kB SEAP reporter activity: 0.96 ± 0.18
RAW-Dual [1]; [5]
  NF-kB SEAP reporter activity: 0.65 ± 0.11

## Cc1ccc(NC(=O)c2ccnc(C(F)(F)F)c2)cc1-c1cc(OCCO)nc(N2CCOCC2)c1 (library stock concentration (final ~1000-fold dilution): 10 mM)
RAW-Dual [1]; agonist: LPS (TLR4) 0.1 ug/mL
  NF-kB SEAP reporter activity: 1.01
RAW-Dual [1]; [3]
  NF-kB SEAP reporter activity: 0.551
RAW-Dual [1]; [4]
  NF-kB SEAP reporter activity: 0.265
RAW-Dual [1]; [5]
  NF-kB SEAP reporter activity: 0.438

## Cc1ccc(NC(=O)c2ccnc(C(F)(F)F)c2)cc1-c1cc(OCCO)nc(N2CCOCC2)c1
RAW-Dual [2]; [6]
  NF-kB SEAP reporter activity: 1.03
RAW-Dual [2]; [7]
  NF-kB SEAP reporter activity: 0.836

## Nc1nc(NCCc2ccc(O)cc2)nc2nc(-c3ccco3)nn12
RAW-Dual [2]; [6]
  NF-kB SEAP reporter activity: 1.7
RAW-Dual [2]; [7]
  NF-kB SEAP reporter activity: 1.36

## CC(C)C(CO)Nc1nc(Nc2cccc(Cl)c2)c2ncn(C(C)C)c2n1 (stereo not drawn) (library stock concentration (final ~1000-fold dilution): 10 mM)
RAW-Dual [1]; agonist: LPS (TLR4) 0.1 ug/mL
  NF-kB SEAP reporter activity: 0.715
RAW-Dual [1]; [3]
  NF-kB SEAP reporter activity: 1.05
RAW-Dual [1]; [4]
  NF-kB SEAP reporter activity: 1.22
RAW-Dual [1]; [5]
  NF-kB SEAP reporter activity: 0.679

## CC(C)n1cnc2c(NCCc3ccc(O)cc3)nc(-c3csc4ccccc34)nc21 (library stock concentration (final ~1000-fold dilution): 10 mM)
RAW-Dual [1]; agonist: LPS (TLR4) 0.1 ug/mL
  NF-kB SEAP reporter activity: 3.02
RAW-Dual [1]; [3]
  NF-kB SEAP reporter activity: 1.56
RAW-Dual [1]; [4]
  NF-kB SEAP reporter activity: 0.535
RAW-Dual [1]; [5]
  NF-kB SEAP reporter activity: 0.662

## Nc1nc(NCCc2ccc(O)cc2)nc2nc(-c3ccco3)nn12 (library stock concentration (final ~1000-fold dilution): 10 mM)
RAW-Dual [1]; agonist: LPS (TLR4) 0.1 ug/mL
  NF-kB SEAP reporter activity: 1.81
RAW-Dual [1]; [3]
  NF-kB SEAP reporter activity: 1.56
RAW-Dual [1]; [4]
  NF-kB SEAP reporter activity: 1.16
RAW-Dual [1]; [5]
  NF-kB SEAP reporter activity: 1.41

## CC(C)n1cnc2c(NCCc3ccc(O)cc3)nc(-c3csc4ccccc34)nc21
RAW-Dual [2]; [6]
  NF-kB SEAP reporter activity: 2.38
RAW-Dual [2]; [7]
  NF-kB SEAP reporter activity: 2.64

## CC(C)C(CO)Nc1nc(Nc2cccc(Cl)c2)c2ncn(C(C)C)c2n1 (stereo not drawn)
RAW-Dual [2]; [6]
  NF-kB SEAP reporter activity: 1.19
RAW-Dual [2]; [7]
  NF-kB SEAP reporter activity: 1.14

## C=C1CCC2C(C)(COC(=O)CCC(=O)O)C(OC(=O)CCC(=O)O)CCC2(C)C1C=CC1=CCOC1=O (stereo not drawn) (library stock concentration (final ~1000-fold dilution): 10 mM)
RAW-Dual [1]; agonist: LPS (TLR4) 0.1 ug/mL
  NF-kB SEAP reporter activity: 1.34
RAW-Dual [1]; [3]
  NF-kB SEAP reporter activity: 0.979
RAW-Dual [1]; [4]
  NF-kB SEAP reporter activity: 1.26
RAW-Dual [1]; [5]
  NF-kB SEAP reporter activity: 1.02

## C=C1CCC2C(C)(COC(=O)CCC(=O)O)C(OC(=O)CCC(=O)O)CCC2(C)C1C=CC1=CCOC1=O (stereo not drawn)
RAW-Dual [2]; [6]
  NF-kB SEAP reporter activity: 0.865
RAW-Dual [2]; [7]
  NF-kB SEAP reporter activity: 1.03

## CN1CCN(CCCNc2ncc(Cl)c(-c3cc4c(C(=O)NC5CC5)cccc4s3)n2)CC1.Cl.Cl.Cl
RAW-Dual [2]; [6]
  NF-kB SEAP reporter activity: 0.215 ± 0.045
RAW-Dual [2]; [7]
  NF-kB SEAP reporter activity: 0.2944 ± 0.00089

## CN1CCN(CCCNc2ncc(Cl)c(-c3cc4c(C(=O)NC5CC5)cccc4s3)n2)CC1.Cl.Cl.Cl (library stock concentration (final ~1000-fold dilution): 10 mM)
RAW-Dual [1]; agonist: LPS (TLR4) 0.1 ug/mL
  NF-kB SEAP reporter activity: 0.313 ± 0.14
RAW-Dual [1]; [3]
  NF-kB SEAP reporter activity: 0.174 ± 0.0094
RAW-Dual [1]; [4]
  NF-kB SEAP reporter activity: 0.0865 ± 0.0023
RAW-Dual [1]; [5]
  NF-kB SEAP reporter activity: 0.134 ± 0.0077

## CCO.N#CC(=C(\N)Sc1ccccc1N)/C(C#N)=C(/N)Sc1ccccc1N
RAW-Dual [2]; [6]
  NF-kB SEAP reporter activity: 0.206
RAW-Dual [2]; [7]
  NF-kB SEAP reporter activity: 0.236

## CCO.N#CC(=C(\N)Sc1ccccc1N)/C(C#N)=C(/N)Sc1ccccc1N (library stock concentration (final ~1000-fold dilution): 10 mM)
RAW-Dual [1]; agonist: LPS (TLR4) 0.1 ug/mL
  NF-kB SEAP reporter activity: 0.241
RAW-Dual [1]; [3]
  NF-kB SEAP reporter activity: 0.368
RAW-Dual [1]; [4]
  NF-kB SEAP reporter activity: 0.0792
RAW-Dual [1]; [5]
  NF-kB SEAP reporter activity: 0.146

## CCn1cc(C(=O)O)c(=O)c2cc(F)c(N3CCN(C)CC3)cc21.CS(=O)(=O)O (library stock concentration (final ~1000-fold dilution): 10 mM)
RAW-Dual [1]; agonist: LPS (TLR4) 0.1 ug/mL
  NF-kB SEAP reporter activity: 0.962
RAW-Dual [1]; [3]
  NF-kB SEAP reporter activity: 1.03
RAW-Dual [1]; [4]
  NF-kB SEAP reporter activity: 1.11
RAW-Dual [1]; [5]
  NF-kB SEAP reporter activity: 1.12

## CCOC(=O)c1ccc(NC2CCCCC2)c(N)c1
RAW-Dual [2]; [6]
  NF-kB SEAP reporter activity: 1.14
RAW-Dual [2]; [7]
  NF-kB SEAP reporter activity: 1.57

## CCn1cc(C(=O)O)c(=O)c2c(N)c(F)c(NC3CCCCC3)cc21
RAW-Dual [2]; [6]
  NF-kB SEAP reporter activity: 1.75
RAW-Dual [2]; [7]
  NF-kB SEAP reporter activity: 1.95

## CCOC(=O)c1ccc(NC2CCCCC2)c(N)c1 (library stock concentration (final ~1000-fold dilution): 10 mM)
RAW-Dual [1]; agonist: LPS (TLR4) 0.1 ug/mL
  NF-kB SEAP reporter activity: 2.07
RAW-Dual [1]; [3]
  NF-kB SEAP reporter activity: 1.28
RAW-Dual [1]; [4]
  NF-kB SEAP reporter activity: 0.963
RAW-Dual [1]; [5]
  NF-kB SEAP reporter activity: 1.09
